# According to PubChem BioAssay (EPA / NIEHS):
# Active and inactive are the calls of the source. The calls were made as follows: active = hit-call score of the fitted dose curve at least 0.9, where 1 is the maximum; inactive = score below 0.9.
# Read-out: Lipase C (LIPC), LIPC (gene 3990)
# Experiment: LTEA_HepaRG_LIPC: Life Technologies and Expression Analysis (LTEA) Assay for Lipase C (LIPC) using HepaRG (AID 2283514)
# Conditions: mRNA level, 48 h; actives raise or lower the signal
# Description: LTEA_HepaRG is a cell based, multiplexed-readout assay that uses HepaRG, a human liver cell line, with measurements taken at 48 hours after chemical dosing on a 96-well plate.LTEA_HepaRG_LIPC is one of 102 assay component(s) measured in the LTEA HepaRG cell culture assay. It is a marker of Steatosis.Data from the assay component LTEA_HepaRG_LIPC was analyzed into 1 endpoint. This assay endpoint, LTEA_HepaRG_LIPC, was analyzed with bidirectional fitting relative to DMSO as the negative control and baseline of activity. Using a type of inducible reporter, measures of mRNA induction for gain or loss-of-signal activity can be used to understand regulation of transcription factor activity. To generalize the intended target to other relatable targets, this assay endpoint is annotated to the esterase intended target family, where the subfamily is lipase.
# A total of 1060 chemcials from the ToxCast library were tested in eight-point concentration-response experiments. Cell culture and cytotoxicity assays were conducted at Thermo Fisher Scientific's Custom Services facility (Madison, WI). A single lot of human HepaRG cells (Thermo Fisher Scientific, Frederick, MD) was used for the cell culture experiments. 96-well format collagen type I coated plates of human HepaRG cells were prepared using established methods. Briefly, cryopreserved HepaRG cells were thawed, plated at a density of approximately 100,000 cells/well in HepaRG Thaw, Plate, and General Purpose media (HPRG770, Thermo Fisher Scientific), and incubated for 48 hours. 0.5% DMSO was selected as vehicle control to balance the requisite need of DMSO in HepaRG cultures to maintain differentiation (for example, baseline metabolism, proportions of hepatocytes vs. cholangiocytes), while enabling further hepatic receptor pathway activation (for example, PXR and CAR) in response to chemical exposure. 48 hours after plating, the culture medium was replaced with HepaRG Serum-Free Incudtion Media. Cells were exposed to each test chemical in duplicate and maintained in CO2 incubators for another 48 hours. Chemical plates were thawed to room temperature and 200x concentrations of treatment groups were prepared. 8-point conentration-reponse curves were made with the highest exposure at 100 uM, followed by half-log dilutions, all in 0.5% DMSO. Each test plate contained variouse controls, induction positive controls (1mM phenobarbital), cytotoxicity positive controls ([…] aflatoxin B1), vehicle controls (0.5% DMSO), and total lysis controls (0.5% DMSO). Cell morphology images were taken using an Essen IncuCyte FLR automated microscope, with six 96-well plates imaged in about 24 minutes. Images were captured and exported and JPEG files. Spent culture media was transfered to black-well plates for the LDH assay, and remaining media was sorted at -80 C for later use. Cells were treated with RLT buffer and frozen until shipped for gene expression analysis. Total RNA was isolated from the cell suspension in 75 uL of Buffer RLT (Qiagen, Germantown, MD 20874) by Quintiles/Expression Analysis (Durham, NC) using a custom isolation procedure. Total RNA from each plate well was transferred to a preamplification plate. Fluidigm's 96.96 Dynamic ArrayTM (Fluidigm, Amsterdam, the Netherlands) technology was used for gene expression analyses by quantitative reverse transcription polymerase chain reaction (qRT-PCR, performed by Quintiles/Expression Analysis, Durham, NC)89. Standard TaqManTM Assays (Applied Biosystems/ThermoFisher Scientific, Foster City, CA) were used to assess the expression of 93 genes selected based on their selectivity and sensitivity to important hepatic receptors known to be modulated by environmental chemicals; importance in human hepatocyte functionality; and hepatotoxicity. […]
Structure (SMILES),AC50,outcome
CC(C)c1cccc(C(C)C)c1N1C(=O)c2ccc(O)cc2C1=O,82.8 µM (active),–
COCCOc1cc2cc(C(=O)NC3CCN(C(C)C)CC3)n(CC(=O)Nc3ccc(Cl)cn3)c2cn1,45 µM (active),–
COc1ccc(-n2nc(C(F)F)cc2-c2ccc(S(C)=O)cc2)cc1 (stereo not given),–,inactive
Fc1ccccc1[C@@H](F)COC1CCC(Nc2ncnc3[nH]ncc23)CC1 (stereo not given in full),50 µM (active),–
COc1ccc(/C=C/S(=O)(=O)NC(=O)c2ccc(C)cc2Cl)cc1,–,inactive
C=CCCCCCCCCC(=O)O,–,inactive
CCOc1cccc(-n2cc(C(=O)N3CCN(c4cc(C(=O)O)c5ccccc5c4)CC3)nc2-c2ccc(C)cc2)c1,31.3 µM (active),–
CC(=O)c1ccc2c(c1)[C@H](NC(=O)c1ccc(F)cc1)[C@@H](O)C(C)(C)O2,–,inactive
Nc1cccc(N)c1,–,inactive
On1ccccc1=S,–,inactive
Cc1ccc(C)c(O)c1,–,inactive
CC(C)=CCC/C(C)=C/CO,–,inactive
O=C(CCCCCCCCc1cccnc1)N1CCC(C=C(c2ccccc2)c2ccccc2)CC1,22.4 µM (active),–
O=C(NS(=O)(=O)/C=C/c1ccccc1)c1ccc(F)cc1Cl,–,inactive
CCCCC(CC)COC(=O)CCCCCCCCC(=O)OCC(CC)CCCC (stereo not given),–,inactive
Oc1ccc2c(c1)-c1ccccc1C2,–,inactive
Nc1ccc(Nc2ccccc2)cc1,83.4 µM (active),–
NC(=O)NO,–,inactive
CCOC(=O)c1ccc(C2CCC(NC[C@H](O)COc3ccc(O)c(NS(C)(=O)=O)c3)CC2)cc1 (stereo not given in full),–,inactive
O=C(O)c1cccc(Oc2ccccc2)c1,–,inactive

Structure (SMILES),AC50,outcome
CCCCCCCCO,–,inactive
O=c1n(CC2CO2)c(=O)n(CC2CO2)c(=O)n1CC1CO1 (stereo not given),71.5 µM (active),–
O=C(O)c1cc(N=Nc2ccc(S(=O)(=O)Nc3ccccn3)cc2)ccc1O,–,inactive
Cc1c(-c2cccnc2)c2ccccc2n1CCCCC(=O)O,–,inactive
O=C(OC[C@H]1O[C@@H](OC(=O)c2cc(O)c(O)c(OC(=O)c3cc(O)c(O)c(O)c3)c2)[C@H](OC(=O)c2cc(O)c(O)c(OC(=O)c3cc(O)c(O)c(O)c3)c2)[C@@H](OC(=O)c2cc(O)c(O)c(OC(=O)c3cc(O)c(O)c(O)c3)c2)[C@@H]1OC(=O)c1cc(O)c(O)c(OC(=O)c2cc(O)c(O)c(O)c2)c1)c1cc(O)c(O)c(OC(=O)c2cc(O)c(O)c(O)c2)c1,8.46 µM (active),–
CC(C)=CCCC(C)CCO (stereo not given),–,inactive
Nc1nc2ncc(CNc3ccc(C(=O)N[C@@H](CCC(=O)O)C(=O)O)cc3)nc2c(=O)[nH]1,–,inactive
CC(C)=CCC/C(C)=C\CO,–,inactive
C1N2CN3CN1CN(C2)C3,–,inactive
CN(C)c1ccc(Cc2ccc(N(C)C)cc2)cc1,80.1 µM (active),–
C[C@](N)(Cc1ccc(O)c(O)c1)C(=O)O,–,inactive
Cc1[nH]cnc1C[C@H]1CCc2c(C)c3ccccc3n2C1=O,27.7 µM (active),–
Cn1c(=O)c2c(ncn2C)n(C)c1=O,–,inactive
CCCN(C1CCN(C(=O)C2CCNCC2)CC1)[C@@H]1CCc2ccc(OC)cc2C1,69.6 µM (active),–
CC(C)CCCCCCCOC(=O)CCCCC(=O)OCCCCCCCC(C)C,–,inactive
CCCC(=O)OCC,–,inactive
CCOC(=O)COc1ccc2c(c1)CC(NCC(O)c1cccc(Cl)c1)CC2 (stereo not given),45.8 µM (active),–
CCCCCCCCCCCCc1ccccc1,–,inactive
CC(C)(O)c1coc(S(=O)(=O)NC(=O)Nc2c3c(cc4c2CCC4)CCC3)c1,–,inactive
COc1ccc2sc(C(=O)Nc3nnn[nH]3)c(OC(C)C)c2c1,–,inactive
